Results as given in PubChem BioAssay (EPA / NIEHS).
“And” between values parts separate entries of the source, which are not always exact repeats. Equal entries are not always repeated. Inconclusive results are not listed. Some structures have more than one record in an assay (separate samples or runs), and their calls can disagree. The source made the active and inactive calls. Rule for the calls, unless noted: active = hit-call score of the fitted dose curve at least 0.9, where 1 is the maximum; inconclusive = response in the unintended direction; inactive = score below 0.9.

Legend:
[1] = ATG_M_19_CIS: Attagene CIS-FACTORIAL HepG2 Assay for M19 Transcription Factor (Internal Marker) (AID 2282939; active = hit-call score of the fitted dose curve at least 0.9, where 1 is the maximum; inactive = score below 0.9); conditions: HepG2 Attagene CIS-FACTORIAL M19 internal marker reporter; actives raise or lower the signal
Procedure, shortened: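 Signals come from fluorescence of labelled reporter-specific PCR fragments resolved by capillary electrophoresis, following 24 h treatment of HepG2 cells transfected with cis-promoter reporter units; activity was fitted in both directions relative to DMSO.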

[2] = biological target: Hypoxia-inducible factor 1-alpha (Homo sapiens) (UniProt Q16665); experiment: ATG_HIF1a_CIS: Attagene CIS-FACTORIAL HepG2 Assay for human Hypoxia Inducible Factor 1 (HIF1A) (AID 2282951; active = hit-call score of the fitted dose curve at least 0.9, where 1 is the maximum; inactive = score below 0.9); conditions: HepG2 Attagene cis-factorial HIF1a reporter transcription; actives raise or lower the signal
Hypoxia-inducible factor 1-alpha (Homo sapiens), sequence (Q16665 whole entry, looked up): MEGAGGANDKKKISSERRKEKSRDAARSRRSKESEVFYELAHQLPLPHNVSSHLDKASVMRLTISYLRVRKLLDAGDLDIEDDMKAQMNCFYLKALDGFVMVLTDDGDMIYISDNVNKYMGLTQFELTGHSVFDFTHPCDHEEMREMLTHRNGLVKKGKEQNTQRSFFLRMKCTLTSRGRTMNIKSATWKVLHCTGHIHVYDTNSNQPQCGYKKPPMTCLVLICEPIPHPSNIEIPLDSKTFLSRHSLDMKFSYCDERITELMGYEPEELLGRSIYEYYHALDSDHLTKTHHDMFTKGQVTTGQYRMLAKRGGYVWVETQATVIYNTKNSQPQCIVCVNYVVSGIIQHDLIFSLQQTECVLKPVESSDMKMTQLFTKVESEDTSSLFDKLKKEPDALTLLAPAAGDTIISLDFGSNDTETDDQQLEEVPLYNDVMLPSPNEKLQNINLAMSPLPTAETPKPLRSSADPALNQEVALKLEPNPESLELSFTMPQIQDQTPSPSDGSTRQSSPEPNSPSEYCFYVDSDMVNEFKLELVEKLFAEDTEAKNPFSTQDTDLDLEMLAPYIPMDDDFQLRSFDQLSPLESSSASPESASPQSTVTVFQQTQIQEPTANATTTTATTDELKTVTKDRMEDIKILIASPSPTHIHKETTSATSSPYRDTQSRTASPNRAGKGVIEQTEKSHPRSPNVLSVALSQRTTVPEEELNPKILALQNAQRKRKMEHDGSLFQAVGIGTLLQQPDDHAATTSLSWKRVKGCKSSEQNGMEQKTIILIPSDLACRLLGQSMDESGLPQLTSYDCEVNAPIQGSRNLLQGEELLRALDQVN
Procedure, shortened: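 HepG2 cells transiently transfected with multiple cis-regulated reporter transcription units measure endogenous transcription factor activity. After 24 h exposure, reporter mRNA is quantified by RT-PCR with 6-FAM labelling, HpaI digestion and capillary electrophoresis. Bidirectional fitting against DMSO.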

[3] = biological target: Heat shock factor protein 1 (Homo sapiens) (UniProt Q00613); experiment: ATG_HSE_CIS: Attagene CIS-FACTORIAL HepG2 Assay for human Heat Shock Transcription Factor 1 (HSE) (AID 2282953; active = hit-call score of the fitted dose curve at least 0.9, where 1 is the maximum; inactive = score below 0.9); conditions: HepG2 HSE cis-reporter, Attagene RNA transcription; actives raise or lower the signal
Heat shock factor protein 1 (Homo sapiens), sequence (Q00613 whole entry, looked up, the tested form may be a part): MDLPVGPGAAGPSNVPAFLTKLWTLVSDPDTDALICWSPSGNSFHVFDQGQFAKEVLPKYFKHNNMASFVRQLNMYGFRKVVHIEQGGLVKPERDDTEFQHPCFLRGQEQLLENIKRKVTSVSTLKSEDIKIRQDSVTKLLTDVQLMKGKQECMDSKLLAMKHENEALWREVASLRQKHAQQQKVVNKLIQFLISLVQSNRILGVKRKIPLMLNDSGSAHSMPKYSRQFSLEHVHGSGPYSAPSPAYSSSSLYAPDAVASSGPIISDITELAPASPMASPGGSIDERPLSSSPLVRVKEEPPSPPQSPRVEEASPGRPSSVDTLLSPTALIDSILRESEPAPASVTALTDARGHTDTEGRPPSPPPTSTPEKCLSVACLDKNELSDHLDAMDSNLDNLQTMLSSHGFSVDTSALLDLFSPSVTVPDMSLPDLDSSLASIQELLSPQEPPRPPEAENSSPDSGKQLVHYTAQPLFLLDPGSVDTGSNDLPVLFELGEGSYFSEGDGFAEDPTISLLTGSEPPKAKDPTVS
Procedure, shortened: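 Endogenous transcription factor activity captured via cis-promoter reporter units transfected into HepG2; treatment lasted 24 h. Fluorescence intensity of reporter fragments analysed with bidirectional curve fitting, DMSO baseline.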

[4] = ATG_PBREM_CIS: Attagene CIS-FACTORIAL HepG2 Assay for human Phenobarbital-responsive Enhancer Module (PBREM) (AID 2282955; active = hit-call score of the fitted dose curve at least 0.9, where 1 is the maximum; inactive = score below 0.9); conditions: HepG2 PBREM cis-reporter, Attagene multiplexed transcription; actives raise or lower the signal
Procedure, shortened: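 HepG2 cells transiently transfected with multiple cis-regulated reporter units measure endogenous transcription factor activity; 24 h compound exposure. Reporter mRNA quantified by RT-PCR, fluorescent labelling, HpaI digestion and capillary electrophoresis; bidirectional fit versus DMSO.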

[5] = ATG_RORE_CIS: Attagene CIS-FACTORIAL HepG2 Assay for human RAR-related Orphan Receptor Element (RORE) (AID 2282959; active = hit-call score of the fitted dose curve at least 0.9, where 1 is the maximum; inactive = score below 0.9); conditions: HepG2 Attagene cis-factorial RORE reporter, mRNA; actives raise or lower the signal
Procedure, shortened: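 HepG2 cells carrying transiently transfected cis-regulated reporter units; RORE-driven reporter mRNA quantified 24 h post-dosing by RT-PCR, 6-FAM primer extension, HpaI digestion and capillary electrophoresis. Bidirectional fit versus DMSO.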

[6] = biological target: Hepatocyte nuclear factor 4-alpha (Homo sapiens) (UniProt P41235); experiment: ATG_HNF4a_TRANS: Attagene TRANS-FACTORIAL HepG2 Assay for human Hepatocyte Nuclear Factor 4 alpha (HNF4a) (AID 2282982); conditions: HepG2 HNF4a transactivation reporter, mRNA readout
Hepatocyte nuclear factor 4-alpha (Homo sapiens), sequence (P41235 whole entry, looked up): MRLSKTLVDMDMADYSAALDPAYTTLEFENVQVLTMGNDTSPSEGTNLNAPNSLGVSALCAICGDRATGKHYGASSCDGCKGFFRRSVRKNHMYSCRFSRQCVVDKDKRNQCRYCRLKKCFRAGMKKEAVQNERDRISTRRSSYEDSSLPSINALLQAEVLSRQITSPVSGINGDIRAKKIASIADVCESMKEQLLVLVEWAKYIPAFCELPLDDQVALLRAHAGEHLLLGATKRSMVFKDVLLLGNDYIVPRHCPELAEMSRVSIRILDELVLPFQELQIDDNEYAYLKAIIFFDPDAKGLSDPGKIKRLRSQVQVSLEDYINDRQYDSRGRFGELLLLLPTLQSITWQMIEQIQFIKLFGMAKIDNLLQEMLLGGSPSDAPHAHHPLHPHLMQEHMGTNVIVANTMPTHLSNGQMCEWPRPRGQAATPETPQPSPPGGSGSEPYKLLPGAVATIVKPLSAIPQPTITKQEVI
Procedure, shortened: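 Transient MRTU transfection of HepG2, 24 h dosing. Readout: reporter mRNA via RT-PCR + capillary electrophoresis, fluorescence; activity fit upward relative to DMSO control.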

[7] = ATG_NRF2_ARE_CIS: Attagene CIS-FACTORIAL HepG2 Assay for human Nuclear Factor Erythroid 2 Related Factor 2 (NFR2) response to Antioxidant Response Elements (ARE) (AID 2282992; active = hit-call score of the fitted dose curve at least 0.9, where 1 is the maximum; inactive = score below 0.9;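 for AC50: reporter mRNA level measured by RT-PCR and capillary electrophoresis fluorescence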); conditions: HepG2 Attagene ARE/NRF2 reporter, transcription factor activity; actives raise or lower the signal
Procedure, shortened: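 Endogenous transcription factor activity in human liver HepG2 cells is tracked via a cis-element-driven reporter within a multiplexed set. mRNA induction is read by RT-PCR and capillary electrophoresis after 24 h, with DMSO as baseline.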

[8] = biological target: human Peroxisome Proliferator-activated Receptor alpha (PPARa), PPARA (gene 5465) (UniProt Q07869); experiment: ATG_PPARa_TRANS: Attagene TRANS-FACTORIAL HepG2 Assay for human Peroxisome Proliferator-activated Receptor alpha (PPARa) (AID 2283001);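 for AC50: potency for gain of reporter signal over DMSO so agonist or activator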
human Peroxisome Proliferator-activated Receptor alpha (PPARa), PPARA (gene 5465), sequence (Q07869 whole entry, looked up, the tested form may be a part): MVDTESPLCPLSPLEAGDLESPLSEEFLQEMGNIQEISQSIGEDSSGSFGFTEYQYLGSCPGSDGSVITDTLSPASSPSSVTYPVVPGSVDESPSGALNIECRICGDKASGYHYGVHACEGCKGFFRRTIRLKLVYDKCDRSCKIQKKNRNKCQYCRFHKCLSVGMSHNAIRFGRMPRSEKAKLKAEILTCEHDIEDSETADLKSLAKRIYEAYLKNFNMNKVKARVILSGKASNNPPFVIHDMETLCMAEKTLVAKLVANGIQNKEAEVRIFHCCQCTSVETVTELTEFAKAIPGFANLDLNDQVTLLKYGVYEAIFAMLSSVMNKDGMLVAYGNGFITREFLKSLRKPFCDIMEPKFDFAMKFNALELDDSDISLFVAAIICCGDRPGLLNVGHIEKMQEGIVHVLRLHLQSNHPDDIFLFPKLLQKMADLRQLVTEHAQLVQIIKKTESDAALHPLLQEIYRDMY
Procedure, shortened: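 Transient HepG2 transfection, GAL4-UAS reporters, NR-Gal4 chimeras; 24 h compound exposure. Readout: reporter transcripts by RT-PCR, 6-FAM primer extension, HpaI digest, capillary electrophoresis. Positive direction vs DMSO baseline.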

[9] = biological target: Peroxisome proliferator-activated receptor gamma (Homo sapiens) (UniProt P37231); experiment: ATG_PPARg_TRANS: Attagene TRANS-FACTORIAL HepG2 Assay for human Peroxisome Proliferator-activated Receptor-gamma (PPARg) (AID 2283007)
Peroxisome proliferator-activated receptor gamma (Homo sapiens), sequence (P37231 whole entry, looked up, the tested form may be a part): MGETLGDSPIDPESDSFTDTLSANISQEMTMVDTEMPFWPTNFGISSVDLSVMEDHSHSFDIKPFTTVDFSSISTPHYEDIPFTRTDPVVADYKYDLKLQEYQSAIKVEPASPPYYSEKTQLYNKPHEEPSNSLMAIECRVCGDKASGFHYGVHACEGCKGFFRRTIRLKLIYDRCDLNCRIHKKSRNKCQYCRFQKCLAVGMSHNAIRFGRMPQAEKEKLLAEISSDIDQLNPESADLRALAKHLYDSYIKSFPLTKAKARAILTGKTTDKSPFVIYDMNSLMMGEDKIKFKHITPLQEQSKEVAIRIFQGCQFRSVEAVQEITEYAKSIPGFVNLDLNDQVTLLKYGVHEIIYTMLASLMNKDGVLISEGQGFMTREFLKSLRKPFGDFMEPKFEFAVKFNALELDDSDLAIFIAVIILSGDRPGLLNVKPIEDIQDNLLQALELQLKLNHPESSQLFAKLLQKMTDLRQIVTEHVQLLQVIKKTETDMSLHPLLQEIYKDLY
Procedure, shortened: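 HepG2 cells are transiently transfected with GAL4-UAS reporter units driven by chimeric NR-Gal4 fusions and dosed for 24 h. Reporter mRNA is quantified by RT-PCR, 6-FAM labelling, HpaI digestion and capillary electrophoresis. Induction is scored against DMSO.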

[10] = biological target: Nuclear receptor subfamily 1 group I member 2 (Homo sapiens) (UniProt O75469); experiment: ATG_PXR_TRANS: Attagene TRANS-FACTORIAL HepG2 Assay for human Pregnane X Receptor (PXR) (AID 2283008)
Nuclear receptor subfamily 1 group I member 2 (Homo sapiens), sequence (O75469 whole entry, looked up, the tested form may be a part): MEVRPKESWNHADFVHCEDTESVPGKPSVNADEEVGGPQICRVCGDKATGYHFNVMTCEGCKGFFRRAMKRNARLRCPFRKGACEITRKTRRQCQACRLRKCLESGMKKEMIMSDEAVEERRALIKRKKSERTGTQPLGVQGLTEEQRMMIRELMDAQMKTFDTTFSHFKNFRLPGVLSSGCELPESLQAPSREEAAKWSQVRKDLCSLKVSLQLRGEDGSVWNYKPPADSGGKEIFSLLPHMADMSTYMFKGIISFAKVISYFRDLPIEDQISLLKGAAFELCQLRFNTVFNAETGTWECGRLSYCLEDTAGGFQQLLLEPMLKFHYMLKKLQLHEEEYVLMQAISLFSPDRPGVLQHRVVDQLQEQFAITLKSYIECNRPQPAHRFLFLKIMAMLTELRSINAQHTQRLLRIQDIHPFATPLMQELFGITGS
Procedure, shortened: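 HepG2 transfected (FuGene 6) with GAL4-UAS reporter units + PXR-Gal4 chimera; dosed 24 h. Total RNA → oligo(dT) RT → PCR → 6-FAM primer extension → HpaI cut → CE. Gain-of-signal vs DMSO.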

[11] = biological target: Retinoic acid receptor RXR-alpha (Homo sapiens) (UniProt P19793); experiment: ATG_RXRa_TRANS: Attagene TRANS-FACTORIAL HepG2 Assay for human Retinoid X Receptor alpha (RXRa) (AID 2283012)
Retinoic acid receptor RXR-alpha (Homo sapiens), sequence (P19793 whole entry, looked up, the tested form may be a part): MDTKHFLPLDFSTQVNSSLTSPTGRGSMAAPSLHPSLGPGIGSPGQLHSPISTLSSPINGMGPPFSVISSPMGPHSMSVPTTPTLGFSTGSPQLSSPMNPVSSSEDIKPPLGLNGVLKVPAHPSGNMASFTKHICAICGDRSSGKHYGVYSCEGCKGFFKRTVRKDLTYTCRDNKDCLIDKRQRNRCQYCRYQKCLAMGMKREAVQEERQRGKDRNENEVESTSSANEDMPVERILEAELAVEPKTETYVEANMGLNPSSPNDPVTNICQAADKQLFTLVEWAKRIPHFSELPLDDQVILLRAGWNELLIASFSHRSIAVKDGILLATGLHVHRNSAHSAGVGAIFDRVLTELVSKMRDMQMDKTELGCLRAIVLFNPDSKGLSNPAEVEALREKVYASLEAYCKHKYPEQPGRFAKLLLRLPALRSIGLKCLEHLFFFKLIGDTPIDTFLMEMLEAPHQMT
Procedure, shortened: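 Read-out: fluorescent reporter-transcript fragments quantified by capillary electrophoresis after RT-PCR. Transiently transfected HepG2 cells carrying GAL4-UAS reporters and NR-GAL4 chimeras were exposed to chemical for 24 h; activity scored as increase over DMSO.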

[12] = biological target: human Thyroid Receptor alpha (THRa1), THRA (gene 7067) (UniProt P10827); experiment: ATG_THRa1_TRANS: Attagene TRANS-FACTORIAL HepG2 Assay for human Thyroid Receptor alpha (THRa1) (AID 2283014)
human Thyroid Receptor alpha (THRa1), THRA (gene 7067), sequence (P10827 whole entry, looked up, the tested form may be a part): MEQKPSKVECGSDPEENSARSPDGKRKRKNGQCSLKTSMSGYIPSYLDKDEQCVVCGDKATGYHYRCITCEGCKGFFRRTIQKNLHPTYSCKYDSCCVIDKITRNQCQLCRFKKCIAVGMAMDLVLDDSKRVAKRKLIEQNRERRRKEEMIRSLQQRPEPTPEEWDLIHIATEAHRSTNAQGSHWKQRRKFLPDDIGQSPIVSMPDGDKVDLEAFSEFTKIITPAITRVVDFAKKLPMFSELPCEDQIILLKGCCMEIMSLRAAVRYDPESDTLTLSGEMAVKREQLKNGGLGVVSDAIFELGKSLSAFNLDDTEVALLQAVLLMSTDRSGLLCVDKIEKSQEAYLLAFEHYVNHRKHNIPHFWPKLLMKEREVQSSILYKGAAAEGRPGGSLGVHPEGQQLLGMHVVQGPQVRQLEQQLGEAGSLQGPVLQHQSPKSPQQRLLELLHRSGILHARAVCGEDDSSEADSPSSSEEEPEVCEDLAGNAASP
Procedure, shortened: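 First, HepG2 cells receive multiple GAL4-UAS reporter units and the chimeric receptor. They are then dosed for 24 h, after which RNA is reverse-transcribed, amplified, labelled, HpaI-cut and sized by capillary electrophoresis; gain relative to DMSO is scored.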

[13] = biological target: Cellular tumor antigen p53 (Homo sapiens) (UniProt P04637); experiment: TOX21_p53_BLA_p2_ratio: Tox21 HCT-116 p53 Agonism Beta-lactamase Assay, Ratio, Phase 2 (AID 2283592)
Cellular tumor antigen p53 (Homo sapiens), sequence (P04637 whole entry, looked up): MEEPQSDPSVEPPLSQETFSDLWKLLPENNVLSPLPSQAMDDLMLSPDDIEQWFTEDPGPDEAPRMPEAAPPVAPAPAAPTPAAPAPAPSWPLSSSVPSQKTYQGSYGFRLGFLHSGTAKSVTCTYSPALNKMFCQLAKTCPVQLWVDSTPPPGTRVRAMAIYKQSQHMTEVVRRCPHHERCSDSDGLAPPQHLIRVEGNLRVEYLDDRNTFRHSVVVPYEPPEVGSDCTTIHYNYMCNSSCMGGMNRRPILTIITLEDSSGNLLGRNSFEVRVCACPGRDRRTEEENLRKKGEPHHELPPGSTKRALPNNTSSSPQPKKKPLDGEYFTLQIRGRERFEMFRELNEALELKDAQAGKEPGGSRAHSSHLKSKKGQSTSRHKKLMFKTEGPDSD
Procedure, shortened: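 Cleaved-to-uncleaved substrate ratio (460 vs 530 nm) measured in HCT116 cells with an inducible beta-lactamase reporter linked to p53 activity. Compounds incubated 16 h at 37C before 2 h room-temperature CCF4-AM loading.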

[14] = biological target: Cellular tumor antigen p53 (Homo sapiens) (UniProt P04637); experiment: TOX21_p53_BLA_p3_ratio: Tox21 HCT-116 p53 Agonism Beta-lactamase Assay, Ratio, Phase 3 (AID 2283596)
Procedure, shortened: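 Cells were seeded at 4000/well, rested 5 h at 37C, then dosed with DMSO compound solutions (217-fold dilution) for 16 h. CCF4-AM substrate was loaded for 2 h at room temperature, and the 460/530 nm emission ratio was fitted for gain of signal versus DMSO.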

[15] = biological target: Cellular tumor antigen p53 (Homo sapiens) (UniProt P04637); experiment: TOX21_p53_BLA_p5_ratio: Tox21 HCT-116 p53 Agonism Beta-lactamase Assay, Ratio, Phase 5 (AID 2283599)
Procedure, shortened: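 HCT-116 p53-bla cells (4000/well) plated 5 h, dosed with compound (217-fold DMSO dilution) for 16 h at 37 C; CCF4-AM substrate 2 h at room temperature. Activity is the 460/530 nm emission ratio (405 nm excitation), fitted in gain-of-signal direction versus DMSO.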

[16] = TOX21_p53_BLA_p5_viability: Viability Assessment in the Tox21 HCT-116 p53 Agonism Beta-lactamase Assay, Phase 5 (AID 2283600)
Procedure, shortened: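 Viability is taken from cellular ATP content, measured by luciferase luminescence in the same wells after the beta-lactamase ratio read. Cells are seeded at 4000 per well and exposed to DMSO-dissolved compounds, diluted 217-fold, for 16 h.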

[17] = biological target: Cellular tumor antigen p53 (Homo sapiens) (UniProt P04637); experiment: TOX21_p53_BLA_p4_ratio: Tox21 HCT-116 p53 Agonism Beta-lactamase Assay, Ratio, Phase 4 (AID 2283601)
Procedure, shortened: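 HCT-116 p53 beta-lactamase reporter cells (4000/well) preincubated 5 h, then compound (217-fold dilution of DMSO stock) for 16 h at 37C. CCF4-AM substrate added 2 h at room temperature; 460/530 nm emission ratio fitted upward versus DMSO.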

[18] = ATG_M_06_TRANS: Attagene TRANS-FACTORIAL HepG2 Assay for M06 Transcription Factor (Internal Marker) (AID 2282983); conditions: HepG2 Attagene TRANS M06 internal marker reporter;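 note: reporter transcript level by RT-PCR then capillary electrophoresis fluorescence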
Procedure, shortened: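 Human liver HepG2 cells bearing transiently transfected chimeric NR-GAL4 reporter units were treated with chemicals for 24 h. Total RNA was reverse-transcribed, reporter sequences amplified and labelled, then quantified by capillary electrophoresis. Activity was fitted upward relative to DMSO.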

[19] = ATG_FoxO_CIS: Attagene CIS-FACTORIAL HepG2 Assay for human Forkhead box O (FoxO) (AID 2282943; active = hit-call score of the fitted dose curve at least 0.9, where 1 is the maximum; inactive = score below 0.9); conditions: HepG2 Attagene cis-reporter, FoxO element, mRNA; actives raise or lower the signal
Procedure, shortened: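 HepG2 cells transiently transfected with cis-element-driven reporter units report endogenous FoxO activity. After 24 h chemical exposure, reporter mRNA quantified by RT-PCR, fluorescent labeling, HpaI digestion and capillary electrophoresis; bidirectional fit versus DMSO.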

[20] = ATG_GRE_CIS: Attagene CIS-FACTORIAL HepG2 Assay for human Glucocorticoid Response Elements (GRE) (AID 2282947; active = hit-call score of the fitted dose curve at least 0.9, where 1 is the maximum; inactive = score below 0.9); conditions: HepG2 GRE cis-reporter, Attagene multiplex mRNA; actives raise or lower the signal
Procedure, shortened: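 Read-out: fluorescent reporter-transcript fragments separated by capillary electrophoresis after RT-PCR. Transiently transfected HepG2 cells carrying cis-element-driven reporter units were dosed for 24 h; gain or loss of signal fitted against DMSO control.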

Measured: AC50

O=C(NC(=O)c1c(F)cccc1F)Nc1ccc(Oc2ccc(C(F)(F)F)cc2Cl)cc1F
active: [7] 34.5 µM | [9] 3.59 µM
not listed: [18] | [19] | [20]
inactive: all other assays above

COC(C)(C)CCC[C@H](C)C/C=C/C(C)=C/C(=O)OC(C)C
active: [9] 7.82 µM | [10] 16.3 µM
not listed: [2] | [3] | [5] | [6] | [7] | [19] | [20]
inactive: all other assays above

ClCC(Cl)Cl
active: [10] 26.6 µM
not listed: [5] | [6] | [11] | [12] | [14]
inactive: all other assays above

C=CCO
inactive: [1] | [19] | [20] | [4] | [7] | [8] | [13] | [14] | [15] | [16] | [17]

C[C@]12CC[C@H](O)C[C@H]1CC[C@@H]1[C@@H]2C[C@@H](O)[C@]2(C)[C@@H](C3=CC(=O)OC3)CC[C@]12O
active: [19] 8.56 µM | [20] 6.51 µM | [3] 2.96 µM | [8] 1.78 µM | [9] 1.87 µM
inactive: [1] | [4] | [6] | [18] | [7] | [10] | [11] | [12]

C=CC(=O)OCCCCOC(=O)C=C
active: [19] 54.7 µM | [20] 70.5 µM | [2] 63.6 µM | [7] 24.6 µM | [9] 2.14 µM | [13] 49.6 µM
not listed: [3] | [5] | [12] | [16]
inactive: all other assays above

CC1OC(C)OC(C)O1 (configuration not stated)
active: [14] 34.1 µM
inactive: [1] | [2] | [3] | [5] | [6] | [7] | [9] | [10] | [11] | [12] | [13] | [14] | [15] | [16] | [17]

N#CCNCC#N
not listed: [6] | [7] | [10] | [12] | [14] | [15] | [16] | [20]
inactive: all other assays above

C[C@]12CC[C@H]3[C@@H](CC[C@@]45O[C@@H]4C(O)=C(C#N)C[C@]35C)[C@@H]1CC[C@@H]2O
active: [2] 64.5 µM | [7] 58.9 µM | [10] 27.4 µM | [13] 64.6 µM and 35.9 µM | [14] 67 µM | [15] 68.6 µM | [17] 65.8 µM
inactive: [1] | [19] | [4] | [6] | [18] | [9] | [11] | [12] | [14] | [15] | [16] | [17]
